# Test results published in PubChem BioAssay (NCI).
# “And” between values parts separate entries of the source, which are not always exact repeats. Identical values can stand only once. The panel holds about 83,000 compounds, 20% with a hit somewhere; the sample as a whole holds those more often.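 Method: cells in 96-well plates; compound added at one concentration; 48 h incubation; percent growth measured; values under 10 scored active.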 The source made the active and inactive calls.
# System: MDA-MB-468 breast
# Test: NCI-60 one-dose screen, 48 h (100 = growth as untreated, 0 = no growth, -100 = all killed)
# Conditions: 10 µM unless noted
row,SMILES,growth
1,C/C=C/C1OCC(CC)C(CCC)O1 (stereo not given),122% (inactive)
2,O=c1c2cccc3c(Nc4ccccn4)ccc(c32)c2nc3ccccc3n12,-22.4% (active)
3,N#C/C(=C\c1ccc(-c2cc(C(F)(F)F)ccc2Cl)o1)c1nc(-c2ccco2)cs1,-3.16% (active)
4,O=C(Nc1ccccc1Cl)Oc1ccc2ccccc2c1,104% (inactive)
5,O=C1Cc2ccccc2C(=O)N1,45.8% (inactive)
6,COc1cccc2nc(Nc3ccc(NC(=O)c4ccc5ncccc5c4)cc3)ccc12,88.9% (inactive)
7,COc1cc(C2CC(c3ccccc3)=NN2C=O)ccc1Oc1ccnc2cc(Cl)ccc12 (stereo not given),16.5% (inactive)
8,O=C1C(=O)/C(=C/c2ccccc2)CCCCCC/C1=C/c1ccccc1,65.7% (inactive)
9,COc1ccc2cc(-c3nc4ccc(C)cn4c3NCc3ccco3)c(=O)[nH]c2c1,67.1% (inactive)
10,COc1cccc(NC(=O)Cn2cc(CN3CCN(c4ccnc5cc(Cl)ccc45)CC3)nn2)c1,84.1% (inactive)
11,COc1cc(C(=O)n2nc(N3CCN(C)CC3)c3cc(N)ccc32)cc(OC)c1OC,0.604% (active)
12,CCCCCCCCCCCCCCC(C(=O)OCC)C(=O)OCC,95.9% (inactive)
13,O=C(Nc1ccc(OCc2nnc(-c3ccc(Cl)cc3)o2)c(F)c1)Nc1ccc(Cl)c(C(F)(F)F)c1,-24.8% (active)
14,CCCc1nc(C(C)(C)O)c(C(=O)O)n1Cc1ccc(-c2ccccc2-c2nn[nH]n2)cc1,112% (inactive)
15,CC(C)=CC/C=C(/C)[C@H]1CC[C@]2(C)[C@@H]1CC[C@@H]1[C@@]3(C)CC/C(=N/O)C(C)(C)[C@@H]3CC[C@]12C,47.7% [100 µM] (inactive)
16,CC[C@@H](C)/C=C(C)/C=C/C(=O)c1c(O)c(-c2ccc(OC(=O)[C@@]34CC[C@@](C)(C(=O)O3)C4(C)C)cc2)cn(O)c1=O,-4.05% (active)
17,CCOC(=O)C1=C(N)Oc2c(sc3c(C)cccc23)C1c1ccc(F)cc1 (stereo not given),6.58% (active)
18,Cc1ccc(N(CC(=O)Nc2ccc(S(=O)(=O)NC3CCN(C)CC3)cc2)S(=O)(=O)c2ccc(Cl)cc2)cc1,50.3% (inactive)
19,NC1=Nc2ccccc2N(O)N1,102% (inactive)
20,CN1C[C@@H](c2ccc(Cl)cc2)[C@]2(NC(=S)N(c3ccccc3)C2=O)[C@@]12C(=O)NC1C=CC(Br)=C[C@H]12 (stereo not given in full),67.7% (inactive)

row,SMILES,growth
1,O=C(N/N=C/c1ccc(Cl)cc1)c1[nH]c2ccc(Cl)cc2c1-c1ccccc1,33.7% (inactive)
2,CC1(c2ccccc2)OC1C(=O)O (stereo not given),99.2% (inactive)
3,CCCCCCCCCCCCCCCC(=O)O[C@@H]1[C@@H](O)[C@@H](O)C([C@H](NC(=O)[C@@H]2C[C@@H](CCC)CN2C)[C@H](C)Cl)O[C@@H]1SC (stereo not given in full),97.9% (inactive)
4,O=C(Nc1ccccc1)c1cc(Cl)ccc1O,47.6% (inactive)
5,[2H]C([2H])([2H])Oc1ccc(/C=C/C(=O)/C=C(/C=C/c2ccc(OC([2H])([2H])[2H])c(OC([2H])([2H])[2H])c2OC([2H])([2H])[2H])OB(F)F)c(OC([2H])([2H])[2H])c1OC([2H])([2H])[2H],65% (inactive)
6,CC(=O)c1ccc2c(c1)CCN2,104% (inactive)
7,COc1cc(OC)c(S(=O)(=O)NNC(=O)c2ccncc2)cc1C(=O)/C=C/c1ccc(C)cc1,38.3% (inactive)
8,Cn1cc(-c2noc(C(=O)c3cn(C)c4ncc(Br)cc34)n2)c2ccccc21,111% (inactive)
9,O=C1Nc2ccccc2/C1=C/C(=O)c1ccc(N2CCOCC2)cc1,85% (inactive)
10,N#Cc1c2ccccc2c2n1-c1ccccc1OC(c1ccccc1)C2=O (stereo not given),65.7% (inactive)
11,O=C(c1ccc(Cl)cc1)c1ccc(Cl)cc1,97.2% (inactive)
12,Cn1c2nc3ccccc3c-2nc2ccccc21,75.4% (inactive)
13,Cc1cc(=O)oc2cc(Oc3nc(-c4ccccc4)cn4c(-c5ccccc5)cnc34)ccc12,44.2% (inactive)
14,NC(=NCc1ccccc1)C(N=Nc1ccccc1)C(=O)NCc1ccccc1 (stereo not given),55.3% (inactive)
15,NNCCc1ccccc1,113% (inactive) and 89.6% (inactive)
16,CC(C)(C)[Si](C)(C)OC1[C@@H](COC(N)=O)O[C@@H](n2cnc3c(N)ncnc32)[C@H]1O[Si](C)(C)C(C)(C)C (stereo not given in full),97.2% (inactive)
17,O=S(=O)(NCl)c1ccccc1,108% (inactive)
18,CCN(CC)CCS(=O)(=O)CCNc1ccnc2cc(Cl)ccc12,-49.2% (active)
19,O=C1Nc2c(ccc(Cl)c2Cl)/C1=C/c1ccc(O)cc1,62% (inactive)
20,C[C@]12CCC(=O)C=C1CCC1C2[C@@H](O)C[C@@]2(C)C1CC[C@]2(O)C(=O)COC(=O)CCC(=O)O (stereo not given in full),109% (inactive)
